# hcDAF-12 act: activates DAF-12 receptor from parasite H. contortus; HEK293 hcDAF-12 lit1-tk-luc reporter, luminescence; 0% DMSO, 100% Δ7-dafachronic acid; activation, % at 6.8 µM; hit rate 1.4% among 370,000; AID 652067;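 active = activation above the mean of all tested compounds plus 3 SD, cut at about 5.5% in these data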;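 note: 100% = response to 3 µM Δ7-dafachronic acid high control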
# hgDAF12 agonist: agonists of H. glycines DAF-12 nuclear receptor | hit rate 1.8% among 370,000 | HEK293 GAL4-hgDAF12 UAS-luciferase reporter, agonist luminescence; normalized to butyrate control | AID 687014 | activation, % at 6.8 µM;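 active = activation above a cutoff set at the mean of all screened compounds plus 3 SD, cut at about 10% in these data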;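 note: 0% = DMSO wells and 100% = sodium butyrate wells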
# ssDAF12 agonist: S. stercoralis DAF-12 activation, primary screen; activation, % at 6.8 µM; HEK293 ssDAF-12/GRIP1 lit1-tk-luc reporter, luminescence; % of 3 µM dafachronic acid response; hit rate 1% among 370,000; AID 652126;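 active = activation above the mean over all tested compounds plus 3 SD, cut at about 0.9% in these data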;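 note: 0% = DMSO-only wells and 100% = 3 µM delta7-dafachronic acid wells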
# DAX1 inh-1: NR0B1 (DAX1) inhibition; hit rate 0.99% among 340,000; HEK293 Gal4-DAX1 luciferase reporter, luminescence; inhibition, % at 6.75 µM; P51843;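 active = inhibition above the mean over all tested compounds plus 3 SD, cut at about 4.2% in these data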;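 note: 0% = DAX1-transfected cells with DMSO and 100% = empty-vector control cells with DMSO; inhibition shows as a rise in luminescence from relieved DAX1 repression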
# Target sequence (P51843 207-470 limits assumed): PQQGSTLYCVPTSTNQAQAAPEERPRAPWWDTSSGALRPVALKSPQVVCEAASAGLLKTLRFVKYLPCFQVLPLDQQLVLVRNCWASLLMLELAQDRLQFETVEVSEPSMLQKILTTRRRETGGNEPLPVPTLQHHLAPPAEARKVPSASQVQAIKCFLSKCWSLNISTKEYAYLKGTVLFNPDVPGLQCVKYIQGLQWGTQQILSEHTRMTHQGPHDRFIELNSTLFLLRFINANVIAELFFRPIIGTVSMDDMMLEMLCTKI
# DAX1 inh-2: blocks DAX1 repression of SF-1 activated StAR promoter; HEK293T StAR-luciferase reporter, SF-1/DAX-1 repression relief; inhibition, % at 6.8 µM; hit rate 1.1% among 370,000; AID 652010;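 active = inhibition above the mean over all tested compounds plus 3 SD, cut at about 3.6% in these data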;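 note: 0% = DAX-1 cells with DMSO and 100% = cells lacking DAX-1 with DMSO; higher inhibition means more luminescence from relief of DAX-1 repression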
# hgDAF12 ag: hgDAF-12 agonism, confirmation assay; shares compounds with hgDAF12 agonist; HEK293 GAL4-hgDAF12 luciferase reporter, agonist mode; percent of butyrate response; activation, % at 6.8 µM; hit rate 80% among 3,300; AID 743050;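 active = mean activation over triplicate wells above the hit cutoff derived from the earlier primary screen, cut at about 11% in these data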;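 note: 0% = DMSO low control and 100% = 2 mM sodium butyrate high control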
# LXR ag 2: LXR-beta agonism as DAF-12 counter-screen. shares compounds with hgDAF12 agonist. activation, % at 6.8 µM. 3,300 tested, under 10 active. HEK293 Gal4-LXR luciferase reporter, 24 h;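 active = mean activation of the triplicate above a set limit carried over from the primary screen, none filed active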
# * = called active by the depositor; . = no result shown. Only some compounds are listed: those with a hit (about 4.1% of all), similar ones and a draw of the others.
SMILES,hcDAF-12 act,hgDAF12 agonist,ssDAF12 agonist,DAX1 inh-1,DAX1 inh-2,hgDAF12 ag,LXR ag 2
COc1ccc(C=NNC(=O)c2cc(C)oc2C)cc1O,1.7,13.4*,-1.0,0.0,-0.2,13.9*,0.5
COC(=O)c1scc(C)c1NC(=O)Cc1ccccc1,-0.8,1.5,-1.1,0.3,-0.6,.,.
Cc1ccc(-c2cc(C(=O)N3CCCCCC3)no2)cc1,5.4,14.3*,1.3*,0.4,3.0,20.7*,1.4
Cc1ccc(-c2c(NC(=O)Nc3ccc(F)cc3)nc3ncccn23)cc1,1.1,4.1,-0.5,.,-1.8,.,.
Cc1cc(NS(=O)(=O)c2ccc(NC(=O)CSc3nnc(-c4cccnc4)n3-c3ccccc3)cc2)nc(C)n1,-1.3,-0.8,-0.8,.,0.1,.,.
NC(=O)c1sc2nc3c(cc2c1N)CCC3,-1.3,9.1,-1.2,1.5,0.1,.,.
COC(=O)C1CN(Cc2cn(Cc3ccc(OC)cc3)nn2)CCS(=O)(=O)N1Cc1ccc(C)cc1 (stereo not drawn),-3.5,-1.3,-2.0,.,-1.4,.,.
CC(=O)Nc1cccc(-c2csc(Nc3ccc(Cl)cn3)n2)c1,2.3,13.5*,-0.3,5.9*,3.8*,13.4*,0.8
CC(=O)Nc1ccc(NC(=O)CSc2nc3ccccc3o2)cc1,0.3,7.1,-0.4,-0.5,0.4,.,.
C/C(=N/NC(=O)c1ccoc1C)c1ccc(N2CCOCC2)cc1,2.9,19.4*,0.1,0.1,3.7*,3.2,0.2
COc1ccc(NC(=O)Nc2nc3c(s2)CCCC3)cc1,4.3,19.1*,-0.1,3.1,3.4,15.8*,0.7
O=C(c1cc(-c2ccc(O)cc2)on1)N1CCCC1,4.9,14.9*,0.7,1.8,2.6,13.3*,0.8
Cc1cc(C(=O)COC(=O)c2ccc(O)cc2)c(C)n1Cc1ccco1,6.0*,13.4*,0.2,1.4,4.2*,15.9*,0.5
Cc1ccc(NC(=O)c2cc(C)nc3ccccc23)cc1,-0.6,3.9,-0.8,1.0,-0.3,.,.
CN1CCCC1CCNc1ccc2c(=O)c3ccccc3oc2c1 (stereo not drawn),2.2,14.2*,-0.1,2.9,1.8,15.2*,0.6
COc1ccc(C(=O)C2(C(=O)NCCO)CC(c3ccccn3)=NO2)cc1 (stereo not drawn),-0.3,0.1,0.0,.,0.5,.,.
CCCCc1cc(=O)oc2cc(C)cc(OCC(=O)Nc3ccccn3)c12,3.5,15.2*,0.2,1.1,1.4,7.0,0.3
CCc1ccc(NC(=O)c2cnccn2)cc1,3.2,14.8*,0.7,2.7,2.6,12.9*,0.9
Cc1cccc(OCC(=O)Nc2ccc3c(c2)OCO3)c1C,-1.1,2.1,-0.7,0.5,0.5,.,.
C/C(=N/NC(=O)c1ccc(Br)o1)c1ccncc1,1.9,17.9*,0.8,5.7*,2.2,0.3,0.1
Cc1ccc(C)c2nc3sc(C(=O)N4CCOCC4)c(N)c3cc12,3.1,21.1*,0.1,0.0,0.1,11.3*,0.5
COc1cccc2sc3cc(NCCCN4CCOCC4)ccc3c(=O)c12,-0.9,-3.8,-1.9,-0.8,-0.1,.,.
O=C(NC1CCCCC1)c1cc2cc(Br)ccc2o1,3.5,9.0,0.0,3.1,0.1,.,.
N/C(=N\OC(=O)c1cccc(Br)c1)c1ccc(Br)cc1,2.1,4.0,-0.4,-0.2,0.4,.,.
Cc1ccc(CN2CC(N3CCC[C@@H]3C)CS2(=O)=O)cc1 (stereo partly drawn),-0.7,1.1,-1.0,.,-1.0,.,.
SMILES,hcDAF-12 act,hgDAF12 agonist,ssDAF12 agonist,DAX1 inh-1,DAX1 inh-2,hgDAF12 ag,LXR ag 2
O=c1sc2ccccc2n1CCOc1ccccc1,5.6*,14.8*,0.5,2.2,2.5,12.3*,0.6
O=C(O)c1ccccc1C(=O)Nc1ccc(-c2csc(-c3ccccc3)n2)cc1,0.7,16.0*,-0.8,1.4,0.1,6.0,0.3
O=C(NCc1ccco1)c1cnc2sccn2c1=O,-0.2,-1.0,-0.7,0.5,-0.4,.,.
N/C(=N\OC(=O)c1ccc2c(c1)OCO2)c1cccnc1,4.5,13.7*,1.1*,1.0,1.9,11.4*,0.4
COc1ccc(C(=O)Nc2cccc(OC(=O)c3ccco3)c2)cc1,3.9,14.0*,-0.1,-1.2,1.6,13.7*,0.6
COc1cccc(-c2nnc(SCC(=O)Nc3cc(C)ccc3OC)n2N)c1,2.9,-0.7,-1.1,0.0,-1.0,.,.
CCN(CC)C(=O)CC[C@H]1CC[C@]2(CCCN(Cc3ccccc3)C2)O1,-0.1,1.9,-1.1,.,1.1,.,.
O=C(c1cc(-c2ccccc2O)on1)N1CCCCCC1,2.9,13.8*,0.9,1.8,1.5,10.2,0.4
O=C(NC1CCCCCCC1)c1cc(F)c(F)cc1Cl,2.4,8.1,-0.5,2.1,2.0,.,.
O=C(c1cc(-c2ccc(Br)cc2)on1)N1CCCC1,3.7,18.6*,0.8,1.5,2.6,14.8*,0.9
COc1ccccc1CNC1CCC12CCC(c1ccccc1)CC2 (stereo not drawn),-0.6,-1.4,-1.3,.,.,.,.
O=C1CCC[C@H]2C[C@H](NCc3ccccc3Cl)CC[C@]23CCCN13,1.8,1.6,-0.3,.,.,.,.
COc1ccc(/C=N/n2cnnc2SCCO)cc1OC,-0.3,0.7,-1.1,0.3,1.0,.,.
Nc1c(C(=O)N2CCOCC2)sc2nc3c(cc12)CCC3,3.8,15.9*,0.0,-0.4,2.4,12.8*,0.6
Cc1ccc2c(c1)-c1c(cnn1CC(=O)NCCc1cccc(F)c1)CO2,-1.9,-2.2,-1.1,.,-0.8,.,.
COc1ccc(CC(=O)Nc2sc3c(c2C(N)=O)CCCC3)cc1,-2.0,-0.8,-1.7,0.1,-0.3,.,.
COc1ccc2oc(C(=O)Nc3nc4ccccc4[nH]3)c(C)c2c1,5.0,24.6*,0.5,2.0,4.2*,17.8*,1.0
CCN1CCn2c3c(c4cc(C)ccc42)CCCC31 (stereo not drawn),-0.9,0.2,-1.2,1.3,0.9,.,.
CO/C(N)=C(\C#N)N=Cc1ccccc1Cl,1.4,13.9*,0.8,1.1,1.9,3.5,0.1
O=C(O)CCCC[n+]1ccccc1,-0.8,1.2,-1.5,.,0.5,.,.
O=c1c2ccccc2nnn1COc1cccc(Cl)c1,1.4,13.4*,-1.0,2.0,1.7,6.2,0.2
COc1cc(C)ccc1OCc1cc(C(=O)N(Cc2nccn2C)C(C)C)no1,4.6,17.9*,-0.2,0.9,3.7*,12.6*,0.6
Cc1ccc2nc(C(C)(C)C)c(Cc3cccc(F)c3)n2c1,3.5,16.2*,2.2*,.,3.7*,5.3,0.2
O=C(CSc1ccc2nnc(CCNC(=O)c3ccc(F)cc3)n2n1)NCc1ccco1,-2.5,-1.5,-1.4,0.8,0.5,.,.
